Assay outcomes: PubChem, National Center for Advancing Translational Sciences (NCATS)
Rows were chosen to be rich in hits. Some 19% of all compounds tested hit in one or more screens of this group.
IL1B secr inh: qHTS for Inhibitors of Inflammasome Signaling: IL-1-beta AlphaLISA Primary Screen | AID 743279, 2014 | actives 4.7% (n = 360,000) | THP-1 LPS/ATP IL-1B secretion, AlphaLISA, 16 h; active compounds read low | activity change, % at 57.5 µM; in the data active = activity change below about -50%; inconclusive = mostly about -30% to -49%
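Secreted IL-1B measured by AlphaLISA bead assay after 16 h compound exposure of THP-1 cells; compounds (final up to 57.5 uM) added 1 h before LPS (250 ng/mL) and ATP (1.25 mM) stimulation; lower signal means less secretion.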
HT1080NT lethal: qHTS for induction of synthetic lethality in tumor cells producing 2HG: qHTS for the HT-1080-NT fibrosarcoma cell line | Potency, µM (doses to about 46.1 µM), usual class: cytotoxic | actives 1.6% (n = 360,000) | HT-1080-NT fibrosarcoma viability, CellTiter-Glo ATP luminescence, 48 h;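 also: NT is the 2HG producing partner of a matched IDH1 knockdown line; nearly all actives have a fitted effect of over 55% in size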
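Viability of the 2HG-overproducing fibrosarcoma line after 48 hours of compound exposure at 37 degrees C was determined by luminescence with CellTiter-Glo, and concentration-effect curves were then fitted and categorized.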
HT1080 IDH1KD tx: qHTS for induction of synthetic lethality in tumor cells producing 2HG: qHTS for the HT-1080-IDH1KD cell line. actives 2% (n = 360,000). Potency, µM (series often up to 46.1 µM), hits mostly cytotoxic. HT-1080 IDH1 knockdown viability, ATP luminescence, 48 h
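Luminescent ATP read-out (CellTiter-Glo, 10 min at room temperature) after 48 h compound exposure at 37 °C gave viability of IDH1-knockdown HT-1080 cells. Activity was normalised to DMSO and cell-free wells, then fitted as concentration-response curves.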
DT40 TDP1 no CPT: qHTS for Inhibitors of human tyrosyl-DNA phosphodiesterase 1 (TDP1): qHTS in cells in absence of CPT; actives 15% (n = 420,000); Potency, µM (top dose mostly 46.2 µM), hits mostly inhibitors; DT40 Tdp1-/- hTDP1 cells, no CPT, ATP luminescence, 48 h; AID 686978, 2013; also: nearly all actives have a fitted effect of over 55% in size
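Chicken DT40 Tdp1-/- cells stably complemented with human TDP1 were seeded at 400 cells/well with DMSO in place of 20 nM camptothecin. After compound pinning, cells grew at least 48 hr at 37 °C; viability read by CellTiter-Glo luminescence.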
TDP1 cell CPT: qHTS for Inhibitors of human tyrosyl-DNA phosphodiesterase 1 (TDP1): qHTS in cells in presence of CPT; chicken DT40 Tdp1-/-;hTDP1 cells + 20 nM CPT, ATP luminescence, 48 h; Potency, µM (doses to about 46.2 µM), usual class: inhibitors; actives 12% (n = 420,000); AID 686979, 2013; also: nearly all actives have a fitted effect of over 55% in size
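Chicken DT40 Tdp1-/- cells stably complemented with human TDP1 were seeded at 400 cells/well in medium containing 20 nM camptothecin, exposed to pin-transferred compounds, and grown at 37 °C for at least 48 hr. Viability was read as ATP luminescence.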
Hits are given with their value; - = inactive; ? = inconclusive; . = no result shown. Unless noted, calls follow the shape of the dose curve; as a rule, active = well fitted curve in the direction sought with a large enough effect; inconclusive = small, poorly fitted or top-dose-only effect, or another doubt; inactive = no such curve, though single readings can be large; an effect the other way counts as inactive or inconclusive.

SMILES | IL1B secr inh | HT1080NT lethal | HT1080 IDH1KD tx | DT40 TDP1 no CPT | TDP1 cell CPT
COc1cccc(OCc2cc(C(=O)N3CCN(c4ccccc4O)CC3)no2)c1 | - | - | - | 13µM | 16.4µM
CCN(CC)c1ccc(-n2c(C)c(C(C)=O)c(C(C)=O)c2C)cc1 | - | - | - | 10µM | 23µM
CC(C)NC(=O)N1CC[C@@]2(CCCN(C(=O)c3ccncc3)C2)C1 | . | . | . | - | -
CCOC(=O)C1CCCN(C(=O)Cn2ncc3c4ccccc4n(C)c3c2=O)C1 (centres undefined) | . | . | . | ? | -
O=C1COc2ccc(S(=O)(=O)N3CCN(c4cccc(C(F)(F)F)c4)CC3)cc2N1 | - | ? | - | - | -
COc1ccc(NC(=O)N(C)C[C@H]2Oc3ccc(NS(=O)(=O)c4ccccc4)cc3C(=O)N([C@H](C)CO)C[C@@H]2C)cc1 | - | - | - | - | -
C/C=C/c1ccc(OCC(O)CNCCc2ccc(OC)cc2)c(OC)c1 (centres undefined) | ? | - | - | ? | ?
Fc1ccc(Nc2nc(N3CCOCC3)c3ccccc3n2)cc1 | -78 | - | - | 23µM | ?
Cc1nn(-c2ccccn2)c2nc(-c3cccs3)cc(C(=O)NCc3ccco3)c12 | - | - | - | 23µM | 23µM
CCc1ccc(N2C(=O)C3CCCN3C2=S)cc1 (centres undefined) | - | - | - | ? | -
CCc1ccc(NC(=O)c2cnn(-c3c(C)cccc3C)c2C2CCNCC2)cc1 | . | . | . | 23µM | ?
N#Cc1ccccc1OCC(=O)Nc1ccc(S(=O)(=O)N2CCOCC2)cc1 | - | - | - | ? | -
CCCc1ccc2oc(C(=O)N3CCC[C@H]3CO)c(C)c2c1 | - | - | - | ? | -
CN(C)Cc1ccccc1-c1nc(NCc2ccccc2)c2ccccc2n1 | . | . | . | 6.5µM | 16µM
CN(C)c1oc(/C=C/c2ccccc2)nc1C#N | - | - | - | - | -
O=C1C=CC(=O)c2c(O)c(CO)c(CO)c(O)c21 | - | - | - | 2.91µM | 2.06µM
CC(=O)c1cccc(NC(=O)CN(C)S(=O)(=O)c2ccc3c(c2)CC(C)N3C(C)=O)c1 (centres undefined) | - | - | - | ? | ?
COCCCNc1ncnc2sc(C(=O)N3CCOCC3)c(C)c12 | . | . | . | - | -
CCOc1ccc(-n2c(SCC(N)=O)nc3c([nH]c4ccccc43)c2=O)cc1 | - | - | ? | ? | 13µM
O=C(Cc1ccccc1)NNC(=O)Nc1ccc(Cl)c(Cl)c1 | - | - | 15µM | 21µM | 16µM
COc1ccccc1-c1nnc(SCC(=O)Nc2ccccc2F)o1 | . | . | . | 20.6µM | 20.6µM
CC1CC2(CCCCC2)Nc2c1ccc1ccccc21 (centres undefined) | - | - | - | 10µM | ?
OC(CN1CCN(c2ccccc2)CC1)Cn1c2ccccc2c2ccccc21 (centres undefined) | - | - | - | 13µM | 18µM
Cc1ccccc1C1CCCN(C(=O)c2cc(COc3c(F)cccc3F)on2)C1 (centres undefined) | - | - | - | 21µM | 23µM
Cc1sc(NC(=O)/C=C/c2ccc3c(c2)OCO3)nc1-c1ccccc1 | - | - | ? | 16µM | 15µM
Cn1c(=O)c2c(ncn2CC(=O)Nc2ccccc2)n(C)c1=O | - | - | - | - | -
CCc1nn(C(CC)C(=O)NCc2cccc(OC)c2OC)c(=O)c2cc3occc3n12 (centres undefined) | - | - | - | 18.4µM | 20.6µM
O=C(NCc1ccncc1)c1nc(-c2ccc(C(F)(F)F)cc2)no1 | ? | - | ? | 8.2µM | 15µM
CN(C)S(=O)(=O)c1ccc(Cl)c(NC(=O)CN2CCCCCC2)c1 | - | - | - | ? | -
